# Assay results from PubChem BioAssay.
# Where “and” joins values, the source holds several entries; their conditions need not be identical. Equal entries are not always repeated. Records with an inconclusive call do not appear. A structure can be active in one record and inactive in another. Calls of active or inactive are those of the source. Cut-off read from the data, not from the text of the source, unless noted: active = inhibition above about 80%; inactive = the rest.
# Assays:
# [1] = growth inhibition, single agent or in combination, cell-based, chromothripsis tumors, cisplatin or BGB combos (AID 1671449); conditions: LFS_MB_P medulloblastoma cells;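 note: cells exposed for 96 hours; 0% = vehicle DMSO and 100% = killing by high DMSO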
# [2] = growth inhibition, single agent and combos, cell-based, chromothripsis tumors, cisplatin or BGB combos (AID 1671450); conditions: HDN33 neuroblastoma cells, stronger effect = higher value;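 note: cells exposed to compound for four days; 0% = vehicle DMSO and 100% = cell killing by high DMSO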
# [3] = growth inhibition, single agents and combos, ICB984, cell-based, cisplatin or BGB combos, synergistic combos for chromothripsis tumors (AID 1671451; call rule not given here;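 note: cells exposed for 96 hours before readout; 0% = vehicle DMSO and 100% = killing by high DMSO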); conditions: ICB984 medulloblastoma cells, drug combinations, stronger effect = higher value
# [4] = growth inhibition, single agents and combos, LFS_MB_1R, cell-based, cisplatin or BGB combos, synergistic combos for chromothripsis tumors (AID 1671452); conditions: LFS_MB_1R medulloblastoma cells, stronger effect = higher value;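 note: cells exposed for 96 hours before readout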
# [5] = growth inhibition, single agents and combos, HTB85, cell-based, BGB or cisplatin IC20 combos, synergistic combos for chromothripsis tumors (AID 1671453); conditions: HTB85 osteosarcoma cells, drug combinations, stronger effect = higher value;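 note: cells exposed for 96 hours before readout; 0% = vehicle DMSO and 100% = high DMSO killing control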
# [6] = growth inhibition, single agents and combos, CRL2098, cell-based, BGB or cisplatin IC20 combos, synergistic combos for chromothripsis tumors (AID 1671454); conditions: CRL2098 osteosarcoma cells, drug combinations, stronger effect = higher value;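 note: cells exposed for 96 h before readout; 0% = vehicle DMSO and 100% = killing by high DMSO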
# [7] = growth inhibition, single agents and combos, HD-MB03, cell-based, BGB or cisplatin IC20 combos, synergistic combos for chromothripsis tumors (AID 1671455; in the data active = inhibition above about 83%;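 note: 0% = vehicle DMSO and 100% = high DMSO as cytotoxic control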); conditions: HD-MB03 medulloblastoma cells, stronger effect = higher value
# [8] = growth inhibition, single agents and combos, UWB1.289, cell-based, BGB or cisplatin combos, synergistic combos for chromothripsis tumors (AID 1671456); conditions: UWB1.289 ovarian carcinoma cells, stronger effect = higher value;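 note: cells exposed to compound for four days; 0% = vehicle DMSO and 100% = killing by high DMSO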
# [9] = growth inhibition, single agents and combos, LFS_MB_2R, cell-based, cisplatin combos, synergistic combos for chromothripsis tumors (AID 1671457); conditions: LFS_MB_2R medulloblastoma cells, stronger effect = higher value;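 note: cells exposed to compound for four days before readout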
# [10] = growth inhibition, MDA-MB-436, cell-based, BGB or cisplatin combos, synergistic combos for chromothripsis tumors (AID 1671458; call rule not given here;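 note: cells exposed for 96 hours; 0% = vehicle DMSO and 100% = killing by high DMSO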); conditions: MDA-MB-436 breast carcinoma growth inhibition, drug combinations, stronger effect = higher value
# [11] = UWB1.289_BRCA1 ovarian cancer growth, cell-based, BGB or cisplatin combinations (AID 1671459); conditions: UWB1.289 BRCA1 ovarian carcinoma, drug combinations, stronger effect = higher value
# [12] = drug combination toxicity in non-malignant astrocytes – cell-based, BGB or cisplatin IC20 combos, cytotoxicity control for chromothriptic childhood tumor combination screen (AID 1671460); conditions: Human astrocytes, viability inhibition, drug combinations, at 0.5 µM, stronger effect = higher value;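 note: cells exposed to compounds for 96 hours before viability readout; 0% = vehicle and 100% = killing control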
# [13] = BT084 cell growth, single and combined drugs, ICGC_MB145, cisplatin and BGB IC40 combos (AID 1671461); conditions: BT084 medulloblastoma cells, drug combinations, stronger effect = higher value;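 note: cells exposed to drugs for 96 hours; 0% = vehicle DMSO and 100% = high DMSO full killing control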
# [14] = RCMB18 cell growth, single agent and combined, cisplatin and BGB IC40 combos (AID 1671462); conditions: RCMB18 medulloblastoma cells, stronger effect = higher value;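 note: cells exposed to compound for four days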
# [15] = CRL1545 cell growth, single agent and combined, cisplatin and BGB IC20 combos (AID 1671464); conditions: CRL1545 osteosarcoma cells, stronger effect = higher value;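 note: cells exposed to compound for 96 hours before readout; 0% = vehicle DMSO and 100% = high DMSO killing control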
# [16] = viability loss in pontine glioma line – cell-based, SU-DIPG-XVII, MIPE5.0, CellTiter-Glo, qHTS, dose response (AID 1347060; cut-off not given, nearly all actives have AC50 up to about 26 µM); conditions: CellTiter-Glo ATP luminescence
# [17] = viability loss in pontine glioma line – cell-based, SU-DIPG-XXV, MIPE5.0, CellTiter-Glo, qHTS, dose response (AID 1347065; cut-off not given, nearly all actives have AC50 up to about 26 µM;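 note: cells exposed to compound for 48 hours before ATP readout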); conditions: CellTiter-Glo ATP luminescence
# [18] = growth inhibition of DIPG cells – cell-based, MIPE5.0 library, qHTS (AID 1347068; cut-off not given, nearly all actives have IC50 up to about 30 µM;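 note: cells exposed to compound for 48 hours before viability readout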); conditions: SU-DIPG-XXV viability
# [19] = measured here: combination with BGB IC40, at 0.05 µM
# [20] = measured here: with BGB IC20 combination, at 0.5 µM
# [21] = measured here: with cisplatin IC20 combination, at 0.5 µM
# [22] = measured here: combination with cisplatin, at 0.5 µM
# [23] = measured here: combination with cisplatin, at 5 µM
smiles,measurement,setting,value
O=c1[nH]c(=O)n(C2CC(O)C(CO)O2)cc1F (stereo unspecified),inhibition,"[1]; at 0.5 µM, stronger effect = higher value",-20.6% (inactive) and -34.4% (inactive)
same,inhibition,"[1]; measured here: combination with BGB IC20, at 0.005 µM",-20.3% and -26.1%
same,inhibition,"[1]; measured here: combination with BGB IC40, at 0.005 µM",-43.8% and -18.6%
same,inhibition,[1]; [19],-14.2% and -19.6%
same,inhibition,"[1]; measured here: combination with cisplatin, at 0.5 µM, stronger effect = higher value",-24.9% and -48.9%
same,inhibition,"[1]; measured here: combination with cisplatin, at 5 µM, stronger effect = higher value",-34.2% and -34.5%
same,inhibition,"[2]; BGB combo, at 5 µM",90.8% and 95.2%
same,inhibition,[2]; at 0.5 µM,75% (inactive) and 78.5% (inactive)
same,inhibition,"[2]; cisplatin combo, at 5 µM",63% and 78%
same,inhibition,[2]; [20],72.2% and 74.3%
same,inhibition,[2]; [21],71.3% and 78.7%
same,inhibition,"[2]; single agent, at 5 µM",78.6% and 88.5%
same,inhibition,"[3]; BGB IC20 combo, at 0.005 µM",-21.6% and 13.5%
same,inhibition,"[3]; BGB IC40 combo, at 0.005 µM",-12.3% and -34.3%
same,inhibition,"[3]; BGB IC40 combo, at 0.05 µM",-9.05% and -30.1%
same,inhibition,[3]; at 0.5 µM,-17.5% (inactive) and -17.1% (inactive)
same,inhibition,"[3]; cisplatin combo, at 0.05 µM",-9.05% and -34.7%
same,inhibition,"[3]; cisplatin combo, at 0.5 µM",-15.5% and -22.4%
same,inhibition,"[3]; cisplatin combo, at 5 µM",-14.7% and -40.3%
same,inhibition,"[3]; measured here: 5 uM single agent, at 5 µM",-2.45% and 14.3%
same,inhibition,[4]; at 0.5 µM,-19.6% (inactive) and -23.9% (inactive)
same,inhibition,[4]; [19],8.22% and -31%
same,inhibition,[4]; [22],23.3% and -25.8%
same,inhibition,[4]; [23],-7.39% and -26.1%
same,inhibition,[5]; at 0.5 µM,-24.9% (inactive) and 12.1% (inactive)
same,inhibition,"[5]; measured here: with BGB IC20, at 0.5 µM",-52.4% and -21.4%
same,inhibition,"[5]; measured here: with BGB IC20, at 5 µM",5.67% and -8.07%
same,inhibition,"[5]; measured here: with cisplatin IC20, at 0.5 µM",-22.6% and 15.4%
same,inhibition,"[5]; measured here: with cisplatin IC20, at 5 µM",14% and 12.8%
same,inhibition,"[5]; single agent, at 5 µM",12% and 38.7%
same,inhibition,[6]; at 0.5 µM,-50.2% (inactive) and -54% (inactive)
same,inhibition,"[6]; measured here: combination with BGB at IC20, at 0.5 µM",-11.9% and -25.4%
same,inhibition,"[6]; measured here: combination with cisplatin at IC20, at 0.5 µM",-87.1% and -79.9%
same,inhibition,[7]; at 0.5 µM,75.2% (inactive) and 82.3% (active)
same,inhibition,"[7]; measured here: combo with BGB at IC20, at 0.5 µM",72.8% and 77.8%
same,inhibition,"[7]; measured here: combo with cisplatin at IC20, at 0.5 µM",79.4% and 87.9%
same,inhibition,[8]; at 0.5 µM,11% (inactive) and 22.1% (inactive)
same,inhibition,"[8]; measured here: inhibition with BGB combination, at 0.05 µM",-37.3% and -7.93%
same,inhibition,"[8]; measured here: inhibition with cisplatin combination, at 0.05 µM",-10.2% and -15.2%
same,inhibition,[9]; at 0.5 µM,-6.08% (inactive) and -22.6% (inactive)
same,inhibition,[9]; [22],-26% and -30.3%
same,inhibition,[9]; [23],-20.5% and -22.8%
same,inhibition,[10]; at 0.5 µM,39.9% (inactive) and 54.5% (inactive)
same,inhibition,"[10]; measured here: BGB combination, at 0.5 µM",12.4% and 36%
same,inhibition,"[10]; measured here: BGB combination, at 5 µM",22.9% and 47.8%
same,inhibition,"[10]; measured here: cisplatin combination, at 0.5 µM",44% and 56.3%
same,inhibition,"[10]; measured here: cisplatin combination, at 5 µM",73% and 86.7%
same,inhibition,"[11]; BGB combination, concentration series, at 5 µM",17.5% and 50.3%
same,inhibition,[11]; at 0.5 µM,15.2% (inactive) and 29.3% (inactive)
same,inhibition,"[11]; cisplatin combination, concentration series, at 5 µM",55.7% and 77.6%
same,inhibition,[12],17.4% (inactive) and 30.8% (inactive)
same,inhibition,[12]; measured here: combo with BGB IC20,14.4% and 24.7%
same,inhibition,[12]; measured here: combo with cisplatin IC20,5.72% and 15.6%
same,inhibition,[13]; at 0.5 µM,-20.4% (inactive) and -2.18% (inactive)
same,inhibition,"[13]; cisplatin combination, at 0.5 µM",-4.33% and -24.2%
same,inhibition,"[13]; cisplatin combination, at 5 µM",-24.6% and 6.37%
same,inhibition,"[13]; measured here: BGB IC40 combination 0.05 uM, at 0.05 µM",-0.925% and 1.52%
same,inhibition,"[13]; single agent, at 5 µM",-4.53% and -3.71%
same,inhibition,[14]; at 0.5 µM,-3.13% (inactive) and -17.8% (inactive)
same,inhibition,"[14]; cisplatin combo, at 5 µM",11.8% and 9.06%
same,inhibition,"[14]; measured here: BGB IC40 combination, at 0.05 µM",-3.94% and -12.9%
same,inhibition,[14]; [22],1.15% and 0.687%
same,inhibition,"[14]; single agent, at 5 µM",-14.6% and -9.12%
same,inhibition,[15]; at 0.5 µM,30.4% (inactive) and 66.8% (inactive)
same,inhibition,[15]; [20],10.3% and 56.4%
same,inhibition,[15]; [21],40.5% and 71.6%
same,inhibition,"[15]; single agent, at 0.05 µM",7.06% and 11.7%
same,inhibition,"[15]; single agent, at 5 µM",91.4% and 96.1%
C=C1/C(=C\C=C2/CCC[C@]3(C)[C@@H]([C@H](C)CCCC(C)(C)O)CC[C@@H]23)C[C@@H](O)C[C@@H]1O,outcome,[16],inactive
same,outcome,[17],inactive
same,IC50,[18],23.5 µM (active)
